# Laboratory results: publication PMC7862700, “An all-to-all approach to the identification of sequence-specific readers for epigenetic DNA modifications on cytosine”
# How the values were obtained:
# Assay in all cases: DAPPL (digital affinity profiling via proximity ligation, sequencing); 10 mM Tris-HCl pH 7.5, 50 mM NaCl, 1 mM DTT, 4% glycerol, room temperature, 30 min; GST-TFs on glutathione beads, 16-mer random dsDNA library, 0.1% formaldehyde crosslink after washing; high values mean tight binding
# FLI1 = target: T1, FLI1 (Homo sapiens, UniProt Q01543 1-452); details: protein: recombinant; tags: N-terminal GST; dsDNA, one strand shown
# T1 sequence: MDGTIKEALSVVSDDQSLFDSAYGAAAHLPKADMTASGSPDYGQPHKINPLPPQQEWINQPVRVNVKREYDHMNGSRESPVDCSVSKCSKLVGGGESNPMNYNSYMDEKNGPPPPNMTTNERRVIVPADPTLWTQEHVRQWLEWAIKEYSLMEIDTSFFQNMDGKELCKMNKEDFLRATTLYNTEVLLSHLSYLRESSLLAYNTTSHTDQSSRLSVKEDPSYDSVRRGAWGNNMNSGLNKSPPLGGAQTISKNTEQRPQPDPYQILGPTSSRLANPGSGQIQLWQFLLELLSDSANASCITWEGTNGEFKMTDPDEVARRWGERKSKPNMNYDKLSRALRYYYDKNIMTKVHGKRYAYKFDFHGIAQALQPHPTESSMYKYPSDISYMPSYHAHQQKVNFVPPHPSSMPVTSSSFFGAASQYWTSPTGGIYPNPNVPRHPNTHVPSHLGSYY
# Summary of the method: (§1)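 Human transcription factors fused to GST were expressed in yeast, captured on glutathione beads, given DNA barcodes and pooled with a GST-only negative control. Pools were incubated with 200 nmole of a 16-mer random double-stranded DNA library in Tris/NaCl/DTT/glycerol buffer at room temperature for 30 min. They were then washed, crosslinked with 0.1% formaldehyde, proximity-ligated (BsaI/T4 ligase, 1 h, 37 °C), PCR-amplified and sequenced on an Illumina NextSeq500. Binding signal is each 6-mer's read frequency for a factor divided by its frequency for the GST control.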
# ELK1 = target: T2, ELK1 (Homo sapiens, UniProt P19419 1-428); details: protein: recombinant; tags: N-terminal GST; dsDNA, one strand shown
# T2 sequence: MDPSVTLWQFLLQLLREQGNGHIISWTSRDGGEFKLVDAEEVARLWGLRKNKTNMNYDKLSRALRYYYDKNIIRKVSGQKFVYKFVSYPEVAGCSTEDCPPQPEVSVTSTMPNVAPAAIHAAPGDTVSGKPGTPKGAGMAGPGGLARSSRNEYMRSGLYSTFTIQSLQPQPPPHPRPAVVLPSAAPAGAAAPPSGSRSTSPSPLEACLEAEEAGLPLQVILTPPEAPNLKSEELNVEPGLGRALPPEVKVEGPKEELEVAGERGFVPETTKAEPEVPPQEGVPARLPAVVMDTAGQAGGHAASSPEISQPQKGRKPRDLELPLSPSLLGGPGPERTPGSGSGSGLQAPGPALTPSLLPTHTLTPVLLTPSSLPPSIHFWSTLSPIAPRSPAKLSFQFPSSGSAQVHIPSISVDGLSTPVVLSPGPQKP
# Summary of the method: as §1
# GABPA = target: T3, GABPA (Homo sapiens, UniProt Q06546 1-454); details: protein: recombinant; tags: N-terminal GST; dsDNA, one strand shown
# T3 sequence: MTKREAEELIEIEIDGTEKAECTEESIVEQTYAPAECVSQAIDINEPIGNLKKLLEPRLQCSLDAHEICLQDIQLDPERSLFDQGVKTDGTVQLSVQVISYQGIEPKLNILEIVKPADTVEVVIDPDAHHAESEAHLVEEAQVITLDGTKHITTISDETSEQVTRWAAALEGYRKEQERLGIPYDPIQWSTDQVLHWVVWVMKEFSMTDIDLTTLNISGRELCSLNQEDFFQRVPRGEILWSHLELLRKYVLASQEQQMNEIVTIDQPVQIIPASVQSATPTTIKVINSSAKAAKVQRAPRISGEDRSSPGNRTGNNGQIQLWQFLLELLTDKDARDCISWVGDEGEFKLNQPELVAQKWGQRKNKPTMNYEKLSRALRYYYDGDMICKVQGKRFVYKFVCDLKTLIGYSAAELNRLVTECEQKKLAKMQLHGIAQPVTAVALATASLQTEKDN
# Summary of the method: as §1
# ERG = target: T4, ERG (Homo sapiens, UniProt P11308 1-479); details: protein: recombinant; tags: N-terminal GST; dsDNA, one strand shown
# T4 sequence: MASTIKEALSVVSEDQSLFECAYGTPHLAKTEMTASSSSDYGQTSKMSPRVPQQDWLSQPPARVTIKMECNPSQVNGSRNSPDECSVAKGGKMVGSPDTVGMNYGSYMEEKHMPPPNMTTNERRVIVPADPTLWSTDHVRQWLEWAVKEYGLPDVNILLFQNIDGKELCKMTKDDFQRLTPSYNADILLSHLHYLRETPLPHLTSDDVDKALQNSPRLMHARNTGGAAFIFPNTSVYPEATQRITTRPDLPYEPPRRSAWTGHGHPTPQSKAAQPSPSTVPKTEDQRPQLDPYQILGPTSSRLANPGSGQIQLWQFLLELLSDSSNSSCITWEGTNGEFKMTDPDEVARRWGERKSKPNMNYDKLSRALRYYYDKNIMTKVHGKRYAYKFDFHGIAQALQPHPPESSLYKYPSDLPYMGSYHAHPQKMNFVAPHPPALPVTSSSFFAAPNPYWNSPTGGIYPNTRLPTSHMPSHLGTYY
# Summary of the method: as §1
# ELF1 = ELF1 (Homo sapiens, UniProt P32519 1-619); details: protein: recombinant; tags: N-terminal GST; dsDNA, one strand shown
# ELF1, sequence (P32519 whole entry): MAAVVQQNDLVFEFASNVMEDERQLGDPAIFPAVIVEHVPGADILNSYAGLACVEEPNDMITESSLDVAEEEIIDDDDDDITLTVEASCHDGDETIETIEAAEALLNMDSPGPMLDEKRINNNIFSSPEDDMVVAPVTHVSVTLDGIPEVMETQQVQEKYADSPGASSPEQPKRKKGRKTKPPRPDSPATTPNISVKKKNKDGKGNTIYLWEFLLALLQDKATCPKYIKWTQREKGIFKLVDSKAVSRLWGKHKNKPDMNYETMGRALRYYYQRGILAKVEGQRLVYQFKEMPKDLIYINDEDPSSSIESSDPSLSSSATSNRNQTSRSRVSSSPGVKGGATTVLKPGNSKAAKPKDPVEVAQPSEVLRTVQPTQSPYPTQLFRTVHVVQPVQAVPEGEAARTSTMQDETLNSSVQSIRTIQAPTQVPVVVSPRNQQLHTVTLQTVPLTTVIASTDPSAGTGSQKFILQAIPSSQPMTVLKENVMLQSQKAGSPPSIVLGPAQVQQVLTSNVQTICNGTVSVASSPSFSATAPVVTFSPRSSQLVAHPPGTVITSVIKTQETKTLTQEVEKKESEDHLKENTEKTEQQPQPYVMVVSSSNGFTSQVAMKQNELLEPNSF
# Summary of the method: as §1
# EHF = target: T5, EHF (Homo sapiens, UniProt Q9NZC4 1-300); details: protein: recombinant; tags: N-terminal GST; dsDNA, one strand shown
# T5 sequence: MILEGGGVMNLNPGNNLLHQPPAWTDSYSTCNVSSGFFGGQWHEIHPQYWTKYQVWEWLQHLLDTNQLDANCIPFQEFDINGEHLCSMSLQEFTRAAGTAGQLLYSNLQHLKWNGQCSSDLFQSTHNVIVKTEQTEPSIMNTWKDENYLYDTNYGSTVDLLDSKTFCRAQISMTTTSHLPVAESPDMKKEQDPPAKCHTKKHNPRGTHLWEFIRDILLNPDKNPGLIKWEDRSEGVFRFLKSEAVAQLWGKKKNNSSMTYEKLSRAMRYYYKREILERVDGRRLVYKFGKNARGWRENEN
# Summary of the method: as §1
# SPI1 = SPI1 (Homo sapiens, UniProt P17947 1-270); details: protein: recombinant; tags: N-terminal GST; dsDNA, one strand shown
# Summary of the method: as §1
# SPIB = SPIB (Homo sapiens, UniProt Q01892 1-262); details: protein: recombinant; tags: N-terminal GST; dsDNA, one strand shown
# SPIB, sequence (Q01892 whole entry): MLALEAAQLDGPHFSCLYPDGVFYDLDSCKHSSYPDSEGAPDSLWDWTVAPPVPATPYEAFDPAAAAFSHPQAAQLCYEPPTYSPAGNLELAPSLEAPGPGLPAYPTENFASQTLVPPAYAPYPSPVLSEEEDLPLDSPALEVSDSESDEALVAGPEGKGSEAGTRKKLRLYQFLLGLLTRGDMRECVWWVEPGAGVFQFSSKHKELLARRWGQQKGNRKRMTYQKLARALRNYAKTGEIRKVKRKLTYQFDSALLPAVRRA
# Summary of the method: as §1
# ELK3 = target: T6, ELK3 (Homo sapiens, UniProt P41970 1-407); details: protein: recombinant; tags: N-terminal GST; dsDNA, one strand shown
# T6 sequence: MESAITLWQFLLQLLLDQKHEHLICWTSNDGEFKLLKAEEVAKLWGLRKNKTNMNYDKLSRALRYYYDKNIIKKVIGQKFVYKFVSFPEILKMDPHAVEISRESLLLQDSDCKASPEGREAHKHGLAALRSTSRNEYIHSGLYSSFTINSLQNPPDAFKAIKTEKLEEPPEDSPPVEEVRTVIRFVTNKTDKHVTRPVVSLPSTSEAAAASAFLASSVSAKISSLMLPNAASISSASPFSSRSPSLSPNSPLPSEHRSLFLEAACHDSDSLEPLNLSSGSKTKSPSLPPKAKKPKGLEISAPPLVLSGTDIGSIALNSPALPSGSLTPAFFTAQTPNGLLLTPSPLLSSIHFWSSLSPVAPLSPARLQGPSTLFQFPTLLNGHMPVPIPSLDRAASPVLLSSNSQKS
# Summary of the method: as §1
# FEV = target: T7, FEV (Homo sapiens, UniProt Q99581 1-238); details: protein: recombinant; tags: N-terminal GST; dsDNA, one strand shown
# T7 sequence: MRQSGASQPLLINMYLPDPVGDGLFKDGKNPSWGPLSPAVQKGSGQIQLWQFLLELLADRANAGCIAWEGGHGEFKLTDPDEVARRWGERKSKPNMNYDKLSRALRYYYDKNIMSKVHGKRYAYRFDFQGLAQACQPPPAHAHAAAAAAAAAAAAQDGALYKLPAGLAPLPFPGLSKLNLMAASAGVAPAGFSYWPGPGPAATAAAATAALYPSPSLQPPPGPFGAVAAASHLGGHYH
# Summary of the method: as §1
# ETV5 = ETV5 (Homo sapiens, UniProt P41161 1-510); details: protein: recombinant; tags: N-terminal GST; dsDNA, one strand shown
# ETV5, sequence (P41161 whole entry): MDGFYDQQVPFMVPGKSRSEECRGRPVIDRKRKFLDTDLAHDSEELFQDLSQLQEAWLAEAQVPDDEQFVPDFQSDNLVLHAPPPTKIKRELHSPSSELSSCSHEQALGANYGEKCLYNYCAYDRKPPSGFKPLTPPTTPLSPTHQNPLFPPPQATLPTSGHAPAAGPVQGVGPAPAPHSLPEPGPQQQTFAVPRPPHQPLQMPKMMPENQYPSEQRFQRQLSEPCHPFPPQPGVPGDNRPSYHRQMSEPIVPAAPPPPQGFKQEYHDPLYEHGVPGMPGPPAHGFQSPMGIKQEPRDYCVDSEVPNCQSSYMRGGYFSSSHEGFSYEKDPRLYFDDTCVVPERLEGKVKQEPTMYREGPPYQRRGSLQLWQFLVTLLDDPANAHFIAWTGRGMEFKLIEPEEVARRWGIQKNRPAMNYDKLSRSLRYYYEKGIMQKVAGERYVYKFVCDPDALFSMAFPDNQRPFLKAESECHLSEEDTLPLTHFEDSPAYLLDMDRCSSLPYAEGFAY
# Summary of the method: as §1
# HSF1 = HSF1 (Homo sapiens, UniProt Q00613 1-529); details: protein: recombinant; tags: N-terminal GST; chain copies: 3; dsDNA, one strand shown
# HSF1, sequence (Q00613 whole entry): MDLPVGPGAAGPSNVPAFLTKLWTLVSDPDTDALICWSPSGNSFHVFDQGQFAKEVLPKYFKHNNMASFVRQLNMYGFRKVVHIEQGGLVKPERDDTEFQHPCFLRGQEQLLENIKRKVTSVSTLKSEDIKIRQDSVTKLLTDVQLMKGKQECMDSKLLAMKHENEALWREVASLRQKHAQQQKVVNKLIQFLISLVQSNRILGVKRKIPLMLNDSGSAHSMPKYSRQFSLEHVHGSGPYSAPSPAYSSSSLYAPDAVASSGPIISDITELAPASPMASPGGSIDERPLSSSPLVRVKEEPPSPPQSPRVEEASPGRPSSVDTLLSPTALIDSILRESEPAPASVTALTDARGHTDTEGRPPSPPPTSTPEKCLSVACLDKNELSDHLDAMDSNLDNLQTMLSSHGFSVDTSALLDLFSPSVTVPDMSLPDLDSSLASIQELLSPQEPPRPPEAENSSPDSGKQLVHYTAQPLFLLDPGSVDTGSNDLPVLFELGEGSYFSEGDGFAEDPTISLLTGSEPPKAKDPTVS
# Summary of the method: as §1
# SPIC = target: T8, SPIC (Homo sapiens, UniProt Q8N5J4 1-248); details: protein: recombinant; tags: N-terminal GST; dsDNA, one strand shown
# T8 sequence: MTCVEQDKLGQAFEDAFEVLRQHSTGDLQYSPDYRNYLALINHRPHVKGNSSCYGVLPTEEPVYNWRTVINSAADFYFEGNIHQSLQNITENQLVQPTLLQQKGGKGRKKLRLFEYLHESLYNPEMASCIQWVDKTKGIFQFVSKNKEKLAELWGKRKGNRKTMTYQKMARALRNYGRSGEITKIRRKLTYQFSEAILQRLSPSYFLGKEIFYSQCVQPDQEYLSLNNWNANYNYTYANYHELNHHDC
# Summary of the method: as §1
# ELF4 = ELF4 (Homo sapiens, UniProt Q99607 1-663); details: protein: recombinant; tags: N-terminal GST; dsDNA, one strand shown
# ELF4, sequence (Q99607 whole entry): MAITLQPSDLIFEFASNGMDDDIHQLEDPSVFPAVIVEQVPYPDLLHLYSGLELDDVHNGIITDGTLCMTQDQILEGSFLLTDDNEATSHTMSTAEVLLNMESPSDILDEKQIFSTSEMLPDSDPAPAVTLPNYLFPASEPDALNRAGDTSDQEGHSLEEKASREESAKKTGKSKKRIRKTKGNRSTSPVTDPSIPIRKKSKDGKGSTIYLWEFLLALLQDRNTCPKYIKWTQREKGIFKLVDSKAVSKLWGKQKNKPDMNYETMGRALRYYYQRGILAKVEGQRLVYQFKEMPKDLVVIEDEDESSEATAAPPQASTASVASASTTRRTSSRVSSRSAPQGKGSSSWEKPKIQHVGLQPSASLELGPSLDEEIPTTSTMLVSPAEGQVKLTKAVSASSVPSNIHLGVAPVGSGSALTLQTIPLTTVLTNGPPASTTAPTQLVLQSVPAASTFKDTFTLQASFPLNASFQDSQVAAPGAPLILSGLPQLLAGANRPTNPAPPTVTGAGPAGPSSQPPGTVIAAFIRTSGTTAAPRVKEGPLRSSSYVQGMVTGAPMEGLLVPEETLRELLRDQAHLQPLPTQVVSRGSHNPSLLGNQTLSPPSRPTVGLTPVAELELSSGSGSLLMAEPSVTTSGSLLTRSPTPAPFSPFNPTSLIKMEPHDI
# Summary of the method: as §1
# ELK4 = target: T9, ELK4 (Homo sapiens, UniProt P28324-2 1-405); details: protein: recombinant; tags: N-terminal GST; dsDNA, one strand shown
# T9 sequence: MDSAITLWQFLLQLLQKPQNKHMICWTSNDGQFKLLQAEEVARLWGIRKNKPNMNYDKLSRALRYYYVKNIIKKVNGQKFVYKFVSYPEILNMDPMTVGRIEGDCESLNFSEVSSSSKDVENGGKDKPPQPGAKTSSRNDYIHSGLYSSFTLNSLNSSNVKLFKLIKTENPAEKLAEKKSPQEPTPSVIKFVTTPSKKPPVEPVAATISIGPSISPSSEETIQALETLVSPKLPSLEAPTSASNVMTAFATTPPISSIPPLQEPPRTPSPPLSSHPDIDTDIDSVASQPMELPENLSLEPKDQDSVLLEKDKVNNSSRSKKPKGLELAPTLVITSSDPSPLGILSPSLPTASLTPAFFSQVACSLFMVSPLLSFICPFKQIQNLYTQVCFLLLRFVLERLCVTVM
# Summary of the method: as §1
# ETV2 = target: T10, ETV2 (Homo sapiens, UniProt O00321 1-342); details: protein: recombinant; tags: N-terminal GST; dsDNA, one strand shown
# T10 sequence: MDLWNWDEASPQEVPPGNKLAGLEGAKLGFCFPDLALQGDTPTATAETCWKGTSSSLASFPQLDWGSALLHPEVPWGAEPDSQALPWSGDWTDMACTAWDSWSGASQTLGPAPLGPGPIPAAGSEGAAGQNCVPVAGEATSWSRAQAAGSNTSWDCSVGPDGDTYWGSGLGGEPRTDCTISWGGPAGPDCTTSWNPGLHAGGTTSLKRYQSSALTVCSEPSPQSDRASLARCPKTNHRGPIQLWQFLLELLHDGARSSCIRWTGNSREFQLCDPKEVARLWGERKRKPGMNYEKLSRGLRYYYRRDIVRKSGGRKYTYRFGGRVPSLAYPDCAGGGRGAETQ
# Summary of the method: as §1
# ELF3 = target: T11, ELF3 (Homo sapiens, UniProt P78545 1-371); details: protein: recombinant; tags: N-terminal GST; dsDNA, one strand shown
# T11 sequence: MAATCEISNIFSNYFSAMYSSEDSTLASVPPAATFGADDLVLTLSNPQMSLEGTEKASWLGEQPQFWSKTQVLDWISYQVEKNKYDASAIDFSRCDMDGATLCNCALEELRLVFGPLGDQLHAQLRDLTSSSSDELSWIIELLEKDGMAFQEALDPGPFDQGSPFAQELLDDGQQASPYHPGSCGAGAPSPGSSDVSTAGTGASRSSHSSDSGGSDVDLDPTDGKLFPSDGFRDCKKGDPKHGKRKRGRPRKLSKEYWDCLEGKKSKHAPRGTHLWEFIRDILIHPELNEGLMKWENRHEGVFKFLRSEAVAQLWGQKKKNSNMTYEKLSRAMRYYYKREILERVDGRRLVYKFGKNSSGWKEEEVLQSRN
# Summary of the method: as §1
# CRX = CRX (Homo sapiens, UniProt O43186 1-299); details: protein: recombinant; tags: N-terminal GST; dsDNA, one strand shown
# CRX, sequence (O43186 whole entry): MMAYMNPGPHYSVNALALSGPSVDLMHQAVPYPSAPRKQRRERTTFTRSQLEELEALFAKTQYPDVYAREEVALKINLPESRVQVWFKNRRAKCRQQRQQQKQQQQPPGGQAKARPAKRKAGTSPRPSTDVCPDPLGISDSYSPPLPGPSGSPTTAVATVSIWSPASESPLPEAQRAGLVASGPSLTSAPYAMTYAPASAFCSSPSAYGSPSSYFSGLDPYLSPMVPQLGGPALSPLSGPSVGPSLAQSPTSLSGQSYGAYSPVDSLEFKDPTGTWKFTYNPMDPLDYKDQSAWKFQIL
# Summary of the method: as §1
# ETV1 = ETV1 (Homo sapiens, UniProt P50549 1-477); details: protein: recombinant; tags: N-terminal GST; dsDNA, one strand shown
# ETV1, sequence (P50549 whole entry): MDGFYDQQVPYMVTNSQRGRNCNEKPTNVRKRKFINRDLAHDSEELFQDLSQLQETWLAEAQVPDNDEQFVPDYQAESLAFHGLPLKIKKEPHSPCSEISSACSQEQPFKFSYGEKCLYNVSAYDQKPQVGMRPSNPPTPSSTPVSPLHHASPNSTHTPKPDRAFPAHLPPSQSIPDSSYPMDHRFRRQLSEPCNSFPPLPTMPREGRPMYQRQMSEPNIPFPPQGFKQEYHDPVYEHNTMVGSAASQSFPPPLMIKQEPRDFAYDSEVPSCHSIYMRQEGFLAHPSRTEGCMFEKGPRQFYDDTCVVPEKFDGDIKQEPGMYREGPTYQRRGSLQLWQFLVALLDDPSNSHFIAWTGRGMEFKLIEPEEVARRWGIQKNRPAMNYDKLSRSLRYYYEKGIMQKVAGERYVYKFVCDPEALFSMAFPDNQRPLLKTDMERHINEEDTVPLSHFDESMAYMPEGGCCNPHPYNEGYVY
# Summary of the method: as §1
sequence,measurement,setting,value
GTCCTA,binding signal,FLI1,"1.15 fold enrichment (6-mer frequency, TF over GST control)"
same,binding signal,ELK1,"1.19 fold enrichment (6-mer frequency, TF over GST control)"
same,binding signal,GABPA,"1.22 fold enrichment (6-mer frequency, TF over GST control)"
same,binding signal,ERG,"1.14 fold enrichment (6-mer frequency, TF over GST control)"
same,binding signal,ELF1,"1.12 fold enrichment (6-mer frequency, TF over GST control)"
same,binding signal,EHF,"1.16 fold enrichment (6-mer frequency, TF over GST control)"
same,binding signal,SPI1,"1.16 fold enrichment (6-mer frequency, TF over GST control)"
same,binding signal,SPIB,"1.18 fold enrichment (6-mer frequency, TF over GST control)"
same,binding signal,ELK3,"1.12 fold enrichment (6-mer frequency, TF over GST control)"
same,binding signal,FEV,"1.07 fold enrichment (6-mer frequency, TF over GST control)"
same,binding signal,ETV5,"1.16 fold enrichment (6-mer frequency, TF over GST control)"
same,binding signal,HSF1,"1.03 fold enrichment (6-mer frequency, TF over GST control)"
same,binding signal,SPIC,"1.16 fold enrichment (6-mer frequency, TF over GST control)"
same,binding signal,ELF4,"1.18 fold enrichment (6-mer frequency, TF over GST control)"
same,binding signal,ELK4,"1.13 fold enrichment (6-mer frequency, TF over GST control)"
same,binding signal,ETV2,"1.31 fold enrichment (6-mer frequency, TF over GST control)"
same,binding signal,ELF3,"1.2 fold enrichment (6-mer frequency, TF over GST control)"
same,binding signal,CRX,"1.06 fold enrichment (6-mer frequency, TF over GST control)"
same,binding signal,ETV1,"1.12 fold enrichment (6-mer frequency, TF over GST control)"
